Test results taken from PubChem BioAssay AID1259400 (National Center for Advancing Translational Sciences (NCATS), 2018).
About 2,100 (0.6%) of roughly 350,000 compounds were called active. Another 1% or so got no clear call; they are omitted. Only a selection was taken, and actives are over-represented in it overall. Values without a mark were called inactive.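 Rule for the calls: active = activity change of -60% or lower, but not beyond a set lower limit; inconclusive = change between -60% and -40%, or beyond the set limit; inactive = change above -40%.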

These molecules were tested against Relaxin receptor 1 (Homo sapiens) (UniProt Q9HBX9) (assay: qHTS Assay for Antagonists of the Relaxin Receptor RXFP1). Details: HEK293-RXFP1, relaxin-stimulated cAMP HTRF, 30 min; at 57.5 µM; stronger effect = lower value.
% is set by controls: 0 for no effect and ±100 for the full control effect.

Relaxin receptor 1 (Homo sapiens), sequence (Q9HBX9 whole entry, looked up): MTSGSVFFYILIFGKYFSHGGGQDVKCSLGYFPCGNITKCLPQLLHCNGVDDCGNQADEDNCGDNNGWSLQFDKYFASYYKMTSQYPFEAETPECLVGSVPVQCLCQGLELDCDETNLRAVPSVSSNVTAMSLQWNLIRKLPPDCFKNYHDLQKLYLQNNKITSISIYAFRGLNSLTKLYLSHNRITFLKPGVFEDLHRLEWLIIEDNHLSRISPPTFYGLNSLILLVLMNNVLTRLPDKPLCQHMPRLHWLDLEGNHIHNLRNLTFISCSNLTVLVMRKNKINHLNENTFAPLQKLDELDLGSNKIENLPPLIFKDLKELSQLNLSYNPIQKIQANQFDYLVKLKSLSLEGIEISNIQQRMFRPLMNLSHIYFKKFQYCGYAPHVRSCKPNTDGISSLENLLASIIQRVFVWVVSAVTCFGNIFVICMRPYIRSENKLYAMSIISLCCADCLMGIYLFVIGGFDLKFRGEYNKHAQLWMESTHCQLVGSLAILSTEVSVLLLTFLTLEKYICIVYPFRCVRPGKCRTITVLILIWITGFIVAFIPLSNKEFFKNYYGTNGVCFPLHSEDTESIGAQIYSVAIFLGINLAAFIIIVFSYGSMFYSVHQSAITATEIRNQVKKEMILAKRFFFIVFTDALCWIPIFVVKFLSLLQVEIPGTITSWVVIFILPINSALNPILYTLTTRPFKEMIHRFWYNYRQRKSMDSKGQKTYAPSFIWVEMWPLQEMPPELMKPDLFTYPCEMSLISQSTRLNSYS

Row | Compound | activity change, negative = inhibition
1 | CCN1CCN(C(=O)N[C@@H](C(=O)N[C@@H]2C(=O)N3[C@@H]2SC(C)(C)[C@H]3C(=O)O)c2ccccc2)C(=O)C1=O | -3.73%
2 | Cc1[nH]c2ccccc2c1C(=O)COC(=O)c1c(-c2ccccc2)noc1C | -27.9%
3 | O=C1CSc2ccc(C(=O)NCc3ccccn3)cc2N1 | 5.23%
4 | Cc1ccc(N(C(=O)c2snc(C(N)=O)c2N)C(C(=O)NCC2CCCO2)c2c[nH]c3ccccc23)cc1 (stereo not given) | -19%
5 | CCOC(=O)c1c(NC(=O)CSc2nnc(CNc3ccc(C)cc3C)o2)sc(C)c1C | -10.8%
6 | O=C(CSc1ccc([N+](=O)[O-])cn1)Nc1ccc(N2CCOCC2)cc1 | -66.8% (active)
7 | CCCN1CCc2nc(N3CCN(C)CC3)ncc2C1 | 3.24%
8 | O=C(CSc1nnc(-c2ccncc2)o1)Nc1cccc(Cl)c1 | -1.48%
9 | O=C(COc1ccc(Cl)cc1)N(Cc1ccco1)Cc1ccco1 | -34.6%
10 | O=C(NCc1cccnc1)c1cn(-c2ccccc2)nc1-c1cccs1 | -17.9%
11 | COc1ccc(Cn2ccn(Cc3cccc(OC)c3)c(=O)c2=O)cc1 | 1.35%
12 | CCCCNC(=O)c1cc(-c2ccc(Cl)c(Cl)c2)on1 | -6.36%
13 | COc1ccc(OCC(O)CNCCNc2nccc(C(F)(F)F)n2)cc1 (stereo not given) | 6.63%
14 | Cc1noc(/C=C/N(C)C)c1S(=O)(=O)N1CCCC(C(=O)Nc2cccc(F)c2)C1 (stereo not given) | -3.51%
15 | CCOCC(=O)NCc1ccc2c(c1)cc(C)n2C | -74.1% (active)
16 | C=C(C)COc1ccc(-c2nc(N)ncc2-c2ccccc2OC)c(O)c1 | -62% (active)
17 | COc1cccc(/C=C2\SC(=S)N(CCCC(=O)N3CCOCC3)C2=O)c1 | 9.2%
18 | NNc1nc2c(Cl)cccc2s1 | -80.1% (active)
19 | O=C(CSc1nccn1-c1ccc(F)cc1)Nc1cccc2ccccc12 | 1.1%
20 | CCOc1ccc(S(=O)(=O)c2cn(Cc3ccccc3)c3ccc(OCC)cc3c2=O)cc1 | -11.7%
21 | COc1ccc(C(=O)NC2CCCc3c2cnn3-c2cccc(C)c2C)c(OC)n1 (stereo not given) | -116% (active)
22 | Cc1cc(O)c(C(c2ccccc2)N2CCN(c3ccccc3F)CC2)c(=O)n1Cc1ccco1 (stereo not given) | -24.2%
23 | COc1ccc(OC)c(NC(=O)/C=C/c2ccc(C)o2)c1 | -0.228%

Row | Compound | activity change, negative = inhibition
24 | CCCc1c2oc(C(=O)O)cc(=O)c2cc2c(=O)cc(C(=O)O)n(CC)c12 | -5.22%
25 | CCOc1ccc(NC(=O)c2c(NCc3cccc(OC)c3OC)sc3c2CCC3)cc1 | -17.6%
26 | CCOc1cccc2c1N[C@@H](c1ccc(C(=O)O)cc1)[C@H]1CC=C[C@@H]21 | -4.8%
27 | CCOC(=O)c1c(NC(C)=O)c2c3c(sc2n1Cc1c(C)cc(C)cc1C)CCCC3 | -73.1% (active)
28 | Fc1ccc(Nc2nc(SCc3ccccc3Cl)nc3ccccc23)cc1 | -23.1%
29 | CC(C)c1ccc(OCC(=O)N(Cc2ccc(N(C)C)cc2)C2CCS(=O)(=O)C2)cc1 (stereo not given) | -31.5%
30 | COc1ccc(Cn2ccnc2SCC(=O)Nc2ccc3c(c2)OCO3)cc1 | -2.29%
31 | CCOC(=O)N1CCc2c(sc(NCc3cccc(F)c3)c2C(=O)Nc2ccccc2OCC)C1 | -69.1% (active)
32 | O=c1c(=O)n(Cc2c(F)cccc2Cl)ccn1Cc1ccccc1 | -0.809%
33 | Cc1ccn2c(-c3csc(Nc4ccc(C(=O)O)cc4)n3)c(C)nc2c1 | 6.41%
34 | COC(=O)c1c(NC(=O)c2cc(=O)c3c(C)cc(C)cc3o2)sc2c1CCCC2 | 3.21%
35 | CCn1cc(C(=O)N2CCN(c3cc(Cl)ccc3C)CC2)c(=O)c2cc(S(=O)(=O)N3CCCC3)ccc21 | -1.04%
36 | CCOc1ccc(N2CC(c3nc4ccccc4n3CCOc3ccc(OC)cc3)CC2=O)cc1 (stereo not given) | -13%
37 | Cc1ccc(-c2nc3cccc(C)n3c2Nc2ccc3c(c2)OCCO3)cc1 | 3.27%
38 | O=C(CCl)Nc1ccc(Sc2ccc(NC(=O)CCl)cc2)cc1 | -96.8% (active)
39 | Cn1cccc1/C=C1\SC(=O)N(CC(=O)Nc2ccc(F)cc2)C1=O | -75.7% (active)
40 | O=C(C1CCC(Cn2c(=O)c3sccc3n(Cc3ccccc3F)c2=O)CC1)N1CCCCC1 (stereo not given) | -8.5%
41 | C[N+](C)(CCOc1ccccc1)Cc1cccs1 (tested in a mixture with another compound) | 10.6%
42 | CC(C)OCC(O)CN1CCN(C(c2ccccc2)c2ccccc2)CC1 (stereo not given) | -2.44%
43 | CCC(Sc1nc2n[nH]c(C)c2c(=N)n1-c1ccccc1Cl)C(=O)N(CC)CC (stereo not given) | -33.6%
44 | COc1cc(Cl)c(NC(=O)CC(C)S(=O)(=O)c2cc3c(cc2C)NC(=O)CO3)c(OC)c1 (stereo not given) | 0.439%
45 | CO/N=C(\C(=O)N[C@@H]1C(=O)N2C(C(=O)O)=C(Cn3nnc(C)n3)CS[C@H]12)c1csc(N)n1 | 10%
46 | CC(=O)Oc1ccccc1C(=O)Nc1ncc([N+](=O)[O-])s1 | -60.7% (active)

Row | Compound | activity change, negative = inhibition
47 | CC1(C(=O)N/N=C/c2cc3c(cc2Br)OCO3)CC1(Br)Br (stereo not given) | -82.7% (active)
48 | Cc1cc(C)cc(NC(=O)Cn2nc(N3CCN(c4ccccc4)CC3)ccc2=O)c1 | -7.03%
49 | COc1ccc(OC)c(NC(=O)CSC2=Nc3ccccc3C3=NC(CC(=O)NCc4ccc(F)cc4)C(=O)N23)c1 (stereo not given) | -11.9%
50 | COc1ccc2c(c1)Cc1sc(NC(=O)c3ccccc3Br)nc1-2 | -16.9%
51 | CCOC(=O)c1c(NC(=O)CSc2nnc(Cc3csc(N)n3)n2C)sc(C)c1C | -1.84%
52 | COc1cc(OC)c(OC)cc1/C=C/c1nc2ccccc2c(=O)n1-c1ccc(Br)c(C)c1 | -16.8%
53 | COc1cccc(C(=O)NC(=O)Nc2ccc(-c3cc(C(F)(F)F)nn3-c3ccccc3)cc2)c1 | -5.11%
54 | COc1ccc(CCNC(=O)c2ccc3c(c2)nc(C)n3-c2ccc(Br)cc2)cc1OC | -27.1%
55 | CCOC(=O)c1c(C)oc2nc(C)nc(N3CCN(c4ccc(OC)cc4)CC3)c12 | -3.52%
56 | O=C(CCN1CCN(C/C=C/c2ccccc2)CC1)Nc1ccccc1Cl | 3.3%
57 | CC1=C(c2ccc(C)cc2)S(=O)(=O)NC1=NCCCN1CCN(c2cc(C)ccc2C)CC1 | -13.1%
58 | COc1ccc(-c2csc(Nc3cccc(C)n3)n2)cc1OC | -15.8%
59 | COc1ccc(N2CCN(C(=O)C3CCCN(C(=O)c4cc5sccc5n4C)C3)CC2)cc1 (stereo not given) | -23.3%
60 | CCc1nc2ccc(C(=O)N3CCN(c4cc(Cl)ccc4C)CC3)cc2nc1CC | -64.4% (active)
61 | Cc1sc(C2C(C#N)=C(N)N(c3cccc(Cl)c3)C3=C2C(=O)CCC3)cc1CN1CCOCC1 (stereo not given) | -18.6%
62 | COc1ccc(C2Sc3ccccc3NC3=C2C(=O)c2ccccc23)c(OC)c1OC (stereo not given) | 3.16%
63 | COC(=O)[C@@H]1CC2=CC(=O)CC[C@]2(C)[C@@]23O[C@@H]2C[C@@]2(C)[C@@H](CC[C@@]24CCC(=O)O4)[C@H]13 | 12.2%
64 | Cc1ccc(CN(C(=O)COc2ccc(Cl)cc2C)C2CCS(=O)(=O)C2)o1 (stereo not given) | -6.16%
65 | O=C(CCOc1ccccc1)N(Cc1cccnc1)c1nc2ccc(Cl)cc2s1 | 0.968%
66 | Cc1ccc2nsnc2c1NC(=O)c1ccccc1[N+](=O)[O-] | -9.18%
67 | O=C(c1ccco1)n1nc(-c2ccc(Cl)cc2)nc1NCc1ccccc1 | -6.49%
68 | CCc1ccccc1NC(=O)c1sc2nc3c(cc2c1N)CN(Cc1ccccc1)CC3 | -0.166%
69 | CCc1ccc(NC(=O)c2sc3nc4c(cc3c2N)CN(CC)CC4)cc1 | -24.5%

Row | Compound | activity change, negative = inhibition
70 | O=C(Nc1nc(-c2ccco2)c(-c2ccco2)s1)c1ccco1 | -61.6% (active)
71 | CCN(CCCNC(=O)CSc1cc(=O)n(C)c2cc(Cl)ccc12)c1cccc(C)c1 | 14%
72 | COc1cc(/C=C2/C(=O)NN(c3ccc(F)cc3)C2=O)cc([N+](=O)[O-])c1O | -12.2%
73 | O=C(COC(=O)c1ccccn1)NNC(=O)c1ccc(Br)cc1 | -5.4%
74 | CCc1nc2nc(C)cc(Nc3ccc(F)c(Cl)c3)n2n1 | -7.58%
75 | Cc1ccc(-n2nc(C)c(/C=N/NC(=O)c3cccs3)c2Cl)cc1 | -17.6%
76 | O=c1oc2ccccc2cc1-c1csc(Nc2ccc(O)cc2)n1 | -97% (active)
77 | Cc1ccc(O)c(NC(=O)c2cc(-c3ccc(F)cc3)no2)c1 | -3.02%
78 | Cc1ccc(N=C2NC(=O)/C(=C/C=C/c3ccco3)S2)cc1C | -82.4% (active)
79 | Cc1ccc(-c2nc(S(=O)(=O)c3ccc(C)cc3)c(N3CCCCCC3)o2)cc1 | 2.42%
80 | CCc1nnc(NC(=O)c2ccco2)s1 | 0.195%
81 | CCOC(=O)N1CCc2c(sc3c2c(=O)n(Cc2ccccc2)c(=O)n3CC(=O)Nc2cccc(C)c2)C1 | 4.91%
82 | Cn1c(C(=O)N2CCC(C(=O)N3CCN(c4ccccc4)CC3)CC2)cc2sccc21 | -7.62%
83 | COC(=O)/C=C\C(=O)Nc1cccc([N+](=O)[O-])c1 | -90.5% (active)
84 | Cc1ccc(-c2cc(C(=O)Oc3ccccc3Cl)no2)cc1C | -12.2%
85 | Nc1nonc1-n1nnc(C(=O)N/N=C\c2ccncc2)c1CN1CCCCC1 | 7.31%
86 | CCCCOCCOC(=O)c1cccnc1 | 8.56%
87 | Cc1cccc(NC(=O)Cn2cc(S(=O)(=O)Cc3ccccc3Cl)c3ccccc32)c1 | -19.7%
88 | CC(=O)N/N=C(\C)c1ccc(Br)cc1Br | 3.93%
89 | Cc1cccc(N2CCN(C(=O)C3CCN(S(=O)(=O)c4cnc[nH]4)CC3)CC2)c1C | -5.38%
90 | Cc1ccc(NC(=O)CCCn2c(=O)c3cccn3c3ccccc32)cc1Cl | -24.4%
